From PubChem BioAssay (NCATS) come the findings set out here.

Values without a mark were called inactive. Records with an inconclusive call do not appear. The source made the active and inactive calls. The call rests on the fitted dose curve; in most records, active means well fitted curve in the direction sought with a large enough effect; inconclusive means small, poorly fitted or top-dose-only effect, or another doubt; inactive means no such curve, though single readings can be large; an effect the other way counts as inactive or inconclusive.

The target of test [1] is Glutathione peroxidase 1 (Homo sapiens) (UniProt P07203). The test is described as follows: Primary qHTS Assay for Inhibitors of Recombinant Selenoprotein Glutathione Peroxidase 1 (GPX1) (AID 1845191). Further: nearly all actives have a fitted effect of over 65% in size. On activity, negative = inhibition: on the % scale 0 is the no-effect control and ±100 the full control effect. In outline:
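NADPH consumption tracked by fluorescence at 340/450 nm between t=0 and t=15 min, room temperature. Final mix: 10 nM GPX1, 100 nM glutathione reductase, 1 mM GSH, 0.5 mM NADPH, 0.5 mM cumene hydroperoxide, 0.01% BSA; 30 min compound–enzyme preincubation.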
For orientation: In qHTS, concentration-response curves come from the screen itself.

Test [2] has as its target Phospholipid hydroperoxide glutathione peroxidase GPX4 (Homo sapiens) (UniProt P36969). Nature of the test: Primary qHTS Assay for Inhibitors of Recombinant Selenoprotein Glutathione Peroxidase 4 (GPX4) (AID 1845192). Further: nearly all actives have a fitted effect of over 65% in size. A digest of the protocol: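 NADPH consumption followed by fluorescence at 340/450 nm, t=0 and after 15 min at room temperature. Reaction started with cumene hydroperoxide (0.5 mM final) after 30 min compound–GPX4 preincubation; final 200 nM GPX4, 100 nM GR, 1 mM GSH, 0.5 mM NADPH.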

A short description of test [3]: Primary fluorescence-based thiol-reactive (MSTI) qHTS assay for identification of artifact compounds. (AID 1845221). Further: nearly all actives have a fitted effect of over 65% in size. Further: potency means the concentration at half of the fitted maximal effect.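 On activity change, negative = thiol reactive: series mostly up to about 54 µM; thiol-reactive compounds lower the probe fluorescence signal.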 In outline:
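First, 4 uM MSTI in 2% DMSO/PBS pH 7.4 was dispensed; next, compounds were added; then plates sat 1 h at room temperature without light. Finally, emission at 598 nm was recorded.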

The subject of test [4] is Nanoluciferase (engineered Oplophorus gracilirostris luciferase). The test is described as follows: Primary Nanoluciferase (NLuc) qHTS assay for identification of artifact compounds. (AID 1845222).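 Further: NLuc secreted into diluted conditioned medium of S16 cells; series mostly up to about 54 µM; 0% = DMSO and -100% = no enzyme.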 In outline:
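NLuc from S16 cell medium (1:55) plus test compounds, 15 min, room temperature. Luminescence after Nano-Glo (1:100) addition, 5 min.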

Test [5] has as its target Luciferin 4-monooxygenase (Photinus pyralis) (UniProt P08659). Nature of the test: Primary firefly luciferase (FLuc) qHTS assay for identification of artifact compounds. (AID 1845220). Further: nearly all actives have a fitted effect of over 60% in size. In outline: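 FLuc 10 nM; luciferin 10 uM; ATP 10 uM; Tris-acetate pH 7.6, Mg-acetate 10 mM; 15 min RT preincubation; 5 min reaction; luminescence.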

Phospholipid hydroperoxide glutathione peroxidase GPX4 (Homo sapiens), sequence (P36969 whole entry, looked up): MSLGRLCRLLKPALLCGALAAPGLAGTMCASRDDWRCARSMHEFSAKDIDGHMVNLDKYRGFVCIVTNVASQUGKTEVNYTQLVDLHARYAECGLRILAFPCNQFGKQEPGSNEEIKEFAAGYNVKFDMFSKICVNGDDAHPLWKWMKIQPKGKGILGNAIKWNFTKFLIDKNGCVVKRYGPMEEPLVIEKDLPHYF
Glutathione peroxidase 1 (Homo sapiens), sequence (P07203 whole entry, looked up): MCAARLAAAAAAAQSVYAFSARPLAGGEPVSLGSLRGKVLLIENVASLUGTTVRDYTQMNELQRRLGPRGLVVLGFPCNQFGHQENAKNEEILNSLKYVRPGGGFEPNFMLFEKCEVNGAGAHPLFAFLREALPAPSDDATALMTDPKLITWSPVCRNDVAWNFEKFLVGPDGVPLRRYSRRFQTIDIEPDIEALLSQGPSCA

For `CC1=C(C(=O)OC2CCCCC2)C(c2ccc([N+](=O)[O-])cc2)C2=C(CC(C)(C)CC2=O)N1` (stereo unspecified), the Potency entry in test [1], in test [2] and in test [3] was “inactive” throughout.

As for `C=C1C(=O)OC[C@@H]1C/C=C(\C)CC1CC(C)C(=O)O1` (stereo partly specified), the Potency entry in test [1], in test [2] and in test [4] was “inactive” each time. Besides, the Potency in test [3] is 8.44 µM (active).

`CN(C)c1ccc(NC(=O)NS(=O)(=O)c2ccc(Cl)cc2)cc1`: the Potency result in test [1], in test [2] and in test [4] was “inactive” in each case. Further, the Potency in test [3] was 1.89 µM (active).

In the case of `Cc1cc(C(=O)Nc2cc(Nc3ccc4c(/C=C/c5ccccn5)n[nH]c4c3)ccc2F)n(C)n1`, the Potency entry in test [1], in test [2] and in test [4] was “inactive” each time. In test [3], the Potency is 11.9 µM (active).

On to `COC1C=C(C)C(O)(CO)C2(C)CCCC(C)(C)C12` (stereo unspecified), for which the Potency entry in test [1], in test [2], in test [3] and in test [4] was “inactive” in each case.

Turning to `C=C1C(=O)O[C@@H]2/C=C(\CO)CC/C=C(/C=O)C[C@H](O)[C@@H]12`, the Potency result in test [1], in test [2] and in test [4] was “inactive” in each case. Besides, the Potency in test [3] was 11.9 µM (active).

For the molecule `COC1CCN(c2cccc(-c3cc(NC(C)=O)nc(-n4nc(C)cc4C)n3)n2)CC1`, the Potency result in test [1], in test [2], in test [3] and in test [4] was “inactive” throughout.

For `C=CS(=O)(=O)NC1CCN(C(=O)CNc2cc(I)c(Cl)cc2OC)CC1`, the Potency entry in test [1], in test [2], in test [5] and in test [4] was “inactive” throughout.

Regarding `Cc1sc2c(c1C)C(c1ccc(Cl)cc1)=N[C@H](CC(=O)NCCCCNC(=O)COc1cccc3c1C(=O)N([C@H]1CCC(=O)NC1=O)C3=O)c1nnc(C)n1-2`, the Potency entry in test [1], in test [2], in test [3] and in test [4] was “inactive” each time.

As to `COc1cc(OC)c(NC(=O)c2ccc(Cc3cc4c(cc3C)C(C)(C)CCC4(C)C)o2)c(OC)c1`, the Potency entry in test [1], in test [2], in test [5] and in test [4] was “inactive” each time.

Consider `COc1c(C)cc(NC(=O)c2nn(Cc3ccc(F)cc3)c3c2CN(C(=O)c2ccc[nH]2)C[C@]3(C)C(N)=O)cc1C`, for which the Potency entry in test [1] and in test [2] was “inactive” throughout. Moreover, the activity change, negative = thiol reactive in test [3] was 108% [at 11.5 µM]. Besides, in test [4], the activity, negative = inhibition was 0.489% [at 11.6 µM].

Regarding `COc1ccc([C@H]2Cc3cccc(O)c3C(=O)O2)cc1OC`, the Potency result in test [1], in test [2], in test [3] and in test [4] was “inactive” in each case.

Turning to `O=C(Nc1ccc(-n2nc(C(F)(F)F)cc2C(F)(F)F)cc1)c1ccncc1F`, the Potency entry in test [1], in test [2], in test [3] and in test [4] was “inactive” throughout.

Consider `CCOc1ccc(CCNC(=O)c2cc3sc(Cl)cc3n2C)cc1OCC`, for which the Potency entry in test [1], in test [2], in test [5] and in test [4] was “inactive” in each case.

Take `COc1ccc2c(NC(=O)Nc3cccc(C(F)(F)F)n3)ccnc2c1`: the Potency result in test [1], in test [2], in test [3] and in test [4] was “inactive” throughout.

Consider `CC1(C)Oc2ncnc(N)c2N=C1c1ccc(C23CCC(CC(=O)O)(CC2)CC3)cc1`, for which the Potency entry in test [1], in test [2], in test [3] and in test [4] was “inactive” in each case.

As for `N#Cc1cccc(C(=O)Nc2cc(-c3ccccc3)nn2-c2ccccc2)c1`, the Potency result in test [1], in test [2], in test [3] and in test [4] was “inactive” throughout.

Regarding `O=C(NCCN1CCOCC1)c1cc2c(Oc3ccc(NC(=O)C4(C(=O)Nc5ccc(F)cc5)CC4)cc3)ccnc2[nH]1`, the Potency result in test [1], in test [2], in test [5] and in test [4] was “inactive” in each case.

On to `O=C(Nc1nc2ccc([N+](=O)[O-])cc2s1)C1CCCCC1`, for which the Potency result in test [1], in test [2] and in test [4] was “inactive” each time.

Turning to `CCCc1ccc(OCC(=O)N(Cc2nc(-c3cccnc3)no2)C(C)C)cc1`, the Potency result in test [1], in test [2], in test [3] and in test [4] was “inactive” in each case.

In the case of `C=C1C(=O)O[C@H]2CC(=C)[C@H]3CC[C@@](C)(O)[C@@H]3CC12` (stereo partly specified), the Potency result in test [1], in test [2] and in test [4] was “inactive” throughout. Moreover, the Potency in test [3] is 5.32 µM (active).

With `O=C(Nc1ccccc1C(=O)Nc1ccc(CCO)cc1)c1ccc([N+](=O)[O-])cc1`, the Potency entry in test [1], in test [2] and in test [4] was “inactive” throughout.

Turning to `CN(C)Cc1ccc(-c2cnn3c(-c4cccc(NC(=O)c5cccc(C(F)(F)F)c5)c4)ccnc23)cc1`, the Potency entry in test [1], in test [2], in test [3] and in test [4] was “inactive” in each case.

With `CCCCOC(=O)NS(=O)(=O)c1sc(CC(C)C)cc1-c1ccc(Cn2ccnc2)cc1`, the Potency result in test [1], in test [2], in test [3] and in test [4] was “inactive” throughout.

Turning to `C=C1/C(=C/C=C2\CCC[C@]3(C)[C@@H]([C@H](C)CC[C@@H](O)C(C)(C)O)CC[C@@H]23)C[C@@H](O)C[C@@H]1O`, the Potency result in test [1], in test [2], in test [3] and in test [4] was “inactive” each time.

Turning to `C=C1[C@@H](OC(C)=O)CC[C@@]2(C)[C@@H](OC(C)=O)[C@H](OC(C)=O)C3=C(C)C[C@H](OC(=O)C(C)CC)[C@@H]([C@@H](OC(C)=O)[C@H]12)C3(C)C` (stereo partly specified), the Potency entry in test [1], in test [2] and in test [4] was “inactive” in each case.

In the case of `O=C(Nc1nnc(-c2ccc3c(c2)OCCO3)o1)C1CCCCC1`, the Potency entry in test [1], in test [2], in test [3] and in test [4] was “inactive” throughout.

For the molecule `CC(C)S(=O)(=O)NC[C@@H]1CC(c2ccc(N3CCCC3)c(F)c2)=NO1`, the Potency entry in test [1], in test [2] and in test [4] was “inactive” each time.

As for `N#Cc1cc(-c2ccnc(Nc3ccc(N4CCOCC4)cc3)n2)ccc1OC1CCOCC1`, the Potency entry in test [1], in test [2] and in test [4] was “inactive” each time.

As to `CCn1c2ccccc2c2cc(Nc3ccnc(NCCCN4CCOCC4)n3)ccc21`, the Potency result in test [1], in test [2] and in test [4] was “inactive” in each case.

On to `Cc1ccc(O)cc1Nc1ccnc(Nc2cccc(C(N)=O)c2)n1`, for which the Potency entry in test [1], in test [2], in test [3] and in test [4] was “inactive” in each case.

For `CC(=O)OC1CC(O)(C(C)C)C2C(OC(=O)c3ccc(O)cc3)C=C(C)C(=O)CC12C` (stereo unspecified), the Potency result in test [1], in test [2], in test [3] and in test [4] was “inactive” throughout.
